Measured values as given in PubChem BioAssay (EPA / NIEHS).
“And” between values parts separate entries of the source, which are not always exact repeats. Equal entries are not always repeated. More than one record can exist for a structure, and the calls need not agree. The source made the active and inactive calls. The calls were made as follows: active = hit-call score of the fitted dose curve at least 0.9, where 1 is the maximum; inactive = score below 0.9.

molecular target: Cellular tumor antigen p53 (Homo sapiens) (UniProt P04637); experiment: ATG_p53_CIS: Attagene CIS-FACTORIAL HepG2 Assay for human p53 Transcription Factor (AID 2282994); settings: HepG2 p53 cis-element reporter, Attagene mRNA; actives raise or lower the signal
Sequence (P04637 whole entry, looked up, the tested form may be a part): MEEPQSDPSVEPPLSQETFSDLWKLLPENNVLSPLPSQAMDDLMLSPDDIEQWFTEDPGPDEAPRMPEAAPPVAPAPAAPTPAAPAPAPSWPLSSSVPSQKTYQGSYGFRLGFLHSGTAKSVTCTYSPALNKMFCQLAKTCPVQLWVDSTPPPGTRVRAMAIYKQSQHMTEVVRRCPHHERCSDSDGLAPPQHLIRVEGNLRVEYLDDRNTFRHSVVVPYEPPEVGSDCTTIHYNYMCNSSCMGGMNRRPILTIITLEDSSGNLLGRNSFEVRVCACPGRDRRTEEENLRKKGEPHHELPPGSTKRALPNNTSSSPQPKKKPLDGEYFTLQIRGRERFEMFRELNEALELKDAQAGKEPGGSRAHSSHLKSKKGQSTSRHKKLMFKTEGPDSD
Summary of the method: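 Steps: transfect HepG2 with multiplexed cis reporter constructs; dose chemicals 24 h; extract RNA, reverse-transcribe, PCR-amplify reporter sequences; FAM-label, HpaI-digest, resolve fragments by CE. Activity fitted both directions relative to DMSO.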

Compound | outcome | AC50
N#CN=C(N)N | inactive | –
CCc1ccccc1C | inactive | –
CCNc1nc(NC(C)(C)C)nc(SC)n1 | inactive | –
CCOP(=S)(OCC)SCCS(=O)(=O)CC | inactive | –
CC(=O)[O][Hg][c]1ccccc1 | inactive | –
CCOP(OCC)OCC | inactive | –
C=C(C)C#N | inactive | –
O=C(O)C(F)(F)C(F)(F)C(F)(F)C(F)(F)C(F)(F)C(F)(F)F | inactive | –
CCC(C)(C)c1ccc(O)c(C(C)(C)CC)c1 | inactive | –
CCCCP(CCCC)CCCC | inactive | –
COS(=O)(=O)c1ccc(C)cc1 | inactive | –
Clc1ccc(C2(Cn3cncn3)CC(Br)CO2)c(Cl)c1 (stereo not given) | inactive | –
CC(=[OH+])/C=C(/C)[O-].CC(=[OH+])/C=C(/C)[O-].CC(=[OH+])/C=C(/C)[O-].[Fe] | inactive | –
c1cc[c]([Hg][c]2ccccc2)cc1 | inactive | –
C[C@@H]1C[C@@H]([C@H](O)CC2CC(=O)NC(=O)C2)C(=O)[C@@H](C)C1 | inactive | 1.24 µM (active) and 2.34 µM (active) and 1.67 µM (active)
O=C1C2(Cl)C3(Cl)C4(Cl)C(Cl)(Cl)C5(Cl)C3(Cl)C1(Cl)C5(Cl)C24Cl (stereo not given) | inactive | –
ClC1(Cl)C2(Cl)C3(Cl)C4(Cl)C(Cl)(Cl)C5(Cl)C3(Cl)C1(Cl)C5(Cl)C24Cl (stereo not given) | inactive | –
ClC1=C(Cl)[C@]2(Cl)[C@@H]3[C@@H](Cl)[C@@H](Cl)C[C@@H]3[C@@]1(Cl)C2(Cl)Cl | inactive | –
CN(C)P(=O)(N(C)C)N(C)C | inactive | –
CCN1CCC2(CC1)COc1cc3c(cc12)N(C(=O)c1ccc(-c2ccc(-c4nnc(C)o4)cc2C)cc1)CC3 | inactive | –
O=C(O)C(F)(F)C(F)(F)C(F)(F)C(F)(F)C(F)(F)C(F)(F)C(F)(F)C(F)(F)C(F)(F)C(F)(F)F | – | 58.3 µM (active) and 37.6 µM (active)
CCC(C)c1cccc(C(C)CC)c1O (stereo not given) | inactive | –
O=C(c1ccccc1)C(Cl)Cl | inactive | –
COC[C@H](C)N(C(=O)CCl)c1c(C)csc1C | inactive | –
Oc1cccc2cccnc12 | inactive | –
CC(C)C1CCC(Cc2ccc(Cl)cc2)C1(O)Cn1cncn1 (stereo not given) | – | 11 µM (active)

read-out: not listed separately; experiment: BSK_3C_TissueFactor: BioMAP Diversity Plus: 3C Assay for Tissue Factor Biomarker Activity (AID 2282997); settings: BioMAP 3C HUVEC, tissue factor biomarker readout; actives raise or lower the signal
Summary of the method: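 Tissue factor on primary human umbilical vein endothelium was read by ELISA 24 h after dosing, gain or loss relative to DMSO. Cytotoxicity ran alongside via SRB (0.1%, TCA-fixed, 560 nm).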

Compound | outcome | AC50
CCC(=O)C(CC(C)N(C)C)(c1ccccc1)c1ccccc1 (stereo not given) | inactive | –
CCNc1nc(NC(C)(C)C)nc(SC)n1 | inactive | –
CC(C)(C)CC(C)(C)c1ccc(O)cc1 | – | 7.99 µM (active)
CCOP(=S)(OCC)SCCS(=O)(=O)CC | inactive | –
CC(=O)[O][Hg][c]1ccccc1 | – | 2.59 µM (active)
O=C(O)C(F)(F)C(F)(F)C(F)(F)C(F)(F)C(F)(F)C(F)(F)F | inactive | –
CCC(C)(C)c1ccc(O)c(C(C)(C)CC)c1 | – | 12 µM (active)
CN(C)N=O | inactive | –
CC(=O)OC(c1ccccc1)C(Cl)(Cl)Cl (stereo not given) | inactive | –
CC(C)(c1ccccc1)c1ccc(O)c(C(C)(C)c2ccccc2)c1 | – | 11.7 µM (active)
C[C@@H]1C[C@@H]([C@H](O)CC2CC(=O)NC(=O)C2)C(=O)[C@@H](C)C1 | – | 2.05 µM (active)
O=C1C2(Cl)C3(Cl)C4(Cl)C(Cl)(Cl)C5(Cl)C3(Cl)C1(Cl)C5(Cl)C24Cl (stereo not given) | – | 7.03 µM (active)
ClC1(Cl)C2(Cl)C3(Cl)C4(Cl)C(Cl)(Cl)C5(Cl)C3(Cl)C1(Cl)C5(Cl)C24Cl (stereo not given) | inactive | –
CCN1CCC2(CC1)COc1cc3c(cc12)N(C(=O)c1ccc(-c2ccc(-c4nnc(C)o4)cc2C)cc1)CC3 | – | 13.2 µM (active)
O=C(O)C(F)(F)C(F)(F)C(F)(F)C(F)(F)C(F)(F)C(F)(F)C(F)(F)C(F)(F)C(F)(F)C(F)(F)F | inactive | 33 µM (active) and 5.02 µM (active)
CC(C)c1ccc(CO)cc1 | inactive | –
COC[C@H](C)N(C(=O)CCl)c1c(C)csc1C | inactive | –
Oc1cccc2cccnc12 | inactive | –

read-out: not listed separately; experiment: BSK_3C_uPAR: BioMAP Diversity Plus: 3C Assay for Urokinase-type plasminogen activator receptor (uPAR) Biomarker Activity (AID 2282998); settings: BioMAP 3C HUVEC, uPAR biomarker ELISA; actives raise or lower the signal
Summary of the method: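 Human umbilical vein endothelial primary cells were exposed to test chemical for 24 h. Cell-surface uPAR was then quantified by ELISA, and responses were fitted bidirectionally against DMSO as negative control and baseline.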

Compound | outcome | AC50
CCC(=O)C(CC(C)N(C)C)(c1ccccc1)c1ccccc1 (stereo not given) | inactive | –
CCNc1nc(NC(C)(C)C)nc(SC)n1 | inactive | –
CC(C)(C)CC(C)(C)c1ccc(O)cc1 | – | 7.17 µM (active)
CCOP(=S)(OCC)SCCS(=O)(=O)CC | inactive | –
CC(=O)[O][Hg][c]1ccccc1 | – | 1.17 µM (active)
O=C(O)C(F)(F)C(F)(F)C(F)(F)C(F)(F)C(F)(F)C(F)(F)F | inactive | –
CCC(C)(C)c1ccc(O)c(C(C)(C)CC)c1 | – | 8.8 µM (active)
CN(C)N=O | inactive | –
CC(=O)OC(c1ccccc1)C(Cl)(Cl)Cl (stereo not given) | inactive | –
CC(C)(c1ccccc1)c1ccc(O)c(C(C)(C)c2ccccc2)c1 | – | 9.74 µM (active)
C[C@@H]1C[C@@H]([C@H](O)CC2CC(=O)NC(=O)C2)C(=O)[C@@H](C)C1 | – | 5.3 µM (active)
O=C1C2(Cl)C3(Cl)C4(Cl)C(Cl)(Cl)C5(Cl)C3(Cl)C1(Cl)C5(Cl)C24Cl (stereo not given) | – | 7.28 µM (active)
ClC1(Cl)C2(Cl)C3(Cl)C4(Cl)C(Cl)(Cl)C5(Cl)C3(Cl)C1(Cl)C5(Cl)C24Cl (stereo not given) | inactive | –
CCN1CCC2(CC1)COc1cc3c(cc12)N(C(=O)c1ccc(-c2ccc(-c4nnc(C)o4)cc2C)cc1)CC3 | – | 9.27 µM (active)
O=C(O)C(F)(F)C(F)(F)C(F)(F)C(F)(F)C(F)(F)C(F)(F)C(F)(F)C(F)(F)C(F)(F)C(F)(F)F | inactive | 31.9 µM (active) and 4.88 µM (active)
CC(C)c1ccc(CO)cc1 | inactive | –
COC[C@H](C)N(C(=O)CCl)c1c(C)csc1C | inactive | –
Oc1cccc2cccnc12 | inactive | –
